ChEMBL document CHEMBL3433997, “St. Jude Leishmania screening dataset” (2016)

Key:
Assay type in all cases: functional
[1] = biological target: Solute carrier family 2, facilitated glucose transporter member 1 (Homo sapiens) (UniProt P11166); assay: ST_JUDE_LEISH: Cytotoxicity at 2uM final concentration against transgenic Leishmania Mexicana promastigotes LmGLUT1 that are glucose transport deficient and complemented with the human glucose transporter GLUT1. Activity is measured by DNA content using SYBR green in vitro
Sequence of Solute carrier family 2, facilitated glucose transporter member 1 (Homo sapiens) (P11166 whole entry): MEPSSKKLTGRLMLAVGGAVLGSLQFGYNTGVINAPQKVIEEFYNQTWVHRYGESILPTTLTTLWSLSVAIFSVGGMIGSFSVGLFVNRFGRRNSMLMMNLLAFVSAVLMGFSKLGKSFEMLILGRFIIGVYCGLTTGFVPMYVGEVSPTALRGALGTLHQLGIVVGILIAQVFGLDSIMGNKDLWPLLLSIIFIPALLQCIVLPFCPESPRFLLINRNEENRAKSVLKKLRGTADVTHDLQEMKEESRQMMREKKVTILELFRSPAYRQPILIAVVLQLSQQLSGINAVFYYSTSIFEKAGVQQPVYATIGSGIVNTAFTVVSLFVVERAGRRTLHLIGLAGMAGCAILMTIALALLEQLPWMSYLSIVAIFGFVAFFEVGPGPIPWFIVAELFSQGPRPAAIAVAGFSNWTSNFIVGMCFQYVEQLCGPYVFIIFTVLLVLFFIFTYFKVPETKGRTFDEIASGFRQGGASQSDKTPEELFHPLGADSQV

[2] = biological target: Hexose transporter 1 (Plasmodium falciparum) (UniProt O97467); assay: ST_JUDE_LEISH: Cytotoxicity at 2uM final concentration against transgenic Leishmania Mexicana promastigotes LmPfHT that are glucose transport deficient and complemented with the Plasmodium falciparum hexose transporter. Activity is measured by DNA content using SYBR green in vitro
[3] = biological target: Glucose transporter (Leishmania mexicana) (UniProt O61059); assay: ST_JUDE_LEISH: Cytotoxicity at 2uM final concentration against transgenic Leishmania Mexicana promastigotes LmGT2 that are glucose transport deficient and complemented with the L. Mexicana glucose transporter 2. Activity is measured by DNA content using SYBR green in vitro

Row | SMILES | inhibition [1] | inhibition [2] | inhibition [3]
1 | CN1CCN(CCCN(Cc2cccc(-c3ccc(CNCc4ccc5c(c4)OCO5)cc3)c2)C(=O)Nc2ccccc2)CC1 | 1.77% | 4.4% | 1.33%
2 | COc1ccc(CCNc2nc(N)c3cc(OC)c(OC)cc3n2)cc1 | 2.3% | 3.91% | 1.41%
3 | O=S(=O)(Nc1cccc(CCN2CCCCC2CCN2CCCC2)c1)c1cccc2ccccc12 (stereo not drawn) | 1.15% | 2.49% | -0.21%
4 | Cc1cc(OCC2CCCO2)c2cc(NC(=O)C(=O)Nc3ccc4nc(C)cc(OCC5CCCO5)c4c3)ccc2n1 (stereo not drawn) | 3.87% | 3.62% | 3.37%
5 | c1ccc2c(C3CCN(CCCCOc4ccc5c(c4)CCN(C4CCC4)CC5)CC3)c[nH]c2c1 | -2.06% | 3.7% | 4.47%
6 | Cc1ccc2c(OCCN3CCC(Cc4ccc5c(c4)NC(=O)CO5)CC3)cc(F)cc2n1 | 3.49% | 2.13% | 0.63%
7 | Nc1c2c(nc3ccccc13)C(=Cc1ccc(O)cc1)CCC2 | 5.91% | 8.35% | 2.9%
8 | C=C(C)Cn1cc(C2CCN(CCCCNC(=O)c3sc(-c4ccc(Cl)cc4Cl)nc3CO)CC2)c2ccccc21 | -1.31% | -1.73% | 0.05%
9 | COc1cc(/C=N/Nc2nc(Nc3ccccc3)nc(Nc3ccccc3)n2)ccc1OCc1ccccc1[N+](=O)[O-] | 4.18% | 3.92% | 0.87%
10 | Cc1cccc2nc(-c3cccc(-c4cccc(NC(=O)c5c[nH]cn5)c4)c3)[nH]c12 | 1.5% | 0.24% | -1.05%
11 | Cc1cc(=O)c2cc(Oc3ccc(OC(F)(F)F)cc3)ccc2[nH]1 | -0.06% | 0.96% | -1.19%
12 | CCCCCC(C)C(C)c1cc(OC(N)=O)c2c(c1)OC(C)(C)C=C2c1ccncc1 (stereo not drawn) | -3.81% | -1.09% | -1.38%
13 | CN1CCCN(Cc2cccc(-c3cccc(NC(=O)c4cccc(Cl)c4)c3)c2)CC1 | 13.4% | 9.81% | 9.71%
14 | O=S(=O)(NCCN1CCCC1)c1ccc(-c2cccc(CNCc3ccc(F)cc3)c2)cc1 | 1.16% | 1.09% | -0.22%
15 | CN1CCCC(CN2CCN(Cc3ccc(-c4ccc(-c5nc6ccccc6[nH]5)cc4)cc3)CC2)C1 (stereo not drawn) | 13% | 15.9% | 7.8%
16 | O=C(NCCCNc1nc2ccccc2[nH]1)c1cccc(OC(F)(F)F)c1 | 2.27% | -0.62% | 1.46%
17 | Cc1cccc2c3c([nH]c12)C1(CCN(Cc2ccccc2)CC1)NC(C(=O)NCc1ccccc1)C3 (stereo not drawn) | 0.05% | -0.76% | 0.87%
18 | CCCCc1ccc(C(=O)NC2CCN(C[C@H](O)c3ccnc4ccc(OC)cc34)CC2)cc1 | 66.8% | 65.3% | 76.8%

Row | SMILES | inhibition [1] | inhibition [2] | inhibition [3]
19 | CCOC(=O)CN(c1ccc(Br)cc1OCCOc1cc(Br)ccc1N(CC(=O)OCC)C(C)C(=O)OCC)C(C)C(=O)OCC (stereo not drawn) | 1.16% | -0.2% | 1.37%
20 | CCc1ccc(N2C(N)=NC(N)=NC2(C)C)cc1 | 0.74% | 1.29% | 2.09%
21 | Cc1ccc(CCNCC(O)c2cccc(C(F)(F)F)c2)cc1 (stereo not drawn) | 0.25% | 1.08% | 1.78%
22 | CN1CCN(c2ccnc3ccc(NC(=O)Nc4ccc(Cl)cc4)cc23)CC1 | -1.11% | -0.83% | -1.7%
23 | OC(CNc1ccnc(Nc2cccc(Cl)c2)n1)c1cccc(C(F)(F)F)c1 (stereo not drawn) | 14.4% | 11.6% | 4.06%
24 | CCCC(C(CC1CCC(C)CC1)C(=O)NC(CCCNc1ncccn1)C(=O)Nc1nccs1)N(O)C=O (stereo not drawn) | 3.88% | 3.89% | 5.63%
25 | CCC(=O)c1c(C)n(-c2ncnc3c2nc(C)n3-c2ccc(C)cc2C)c2ccccc12 | 4.6% | 1.9% | 3.62%
26 | COc1ccc(CCN(C)CCCCc2ccc(NC(=O)c3cccc4c(=O)c5cc(F)ccc5sc34)cc2)cc1OC | 9.78% | 4.42% | 2.03%
27 | O=C(NCCCCN1CCN(c2ccc3c(c2)CCC3)CC1)c1ccc(NC(=O)c2ccc(Cl)cc2)cc1 | 55.3% | 38.1% | 24.9%
28 | FC(F)(F)c1ccc2c(NN=Cc3cccc(Cl)c3)ccnc2c1 | 5.93% | 5.5% | 3.57%
29 | CCN1CCN(c2cc(C)c3cc(NC(=O)c4cccc(Cl)c4)ccc3n2)CC1 | 7.2% | 9.24% | 8.84%
30 | CN(C)S(=O)(=O)n1ncc2c3c(N)nc(N)nc3ccc21 | 0.68% | 1.22% | 0.96%
31 | COc1cc(C)nc2ccc(NC(=O)c3cc([N+](=O)[O-])cc([N+](=O)[O-])c3)cc12 | 2.43% | 0.24% | 3.33%
32 | Cc1ccc2nc(N(CCCn3ccnc3)C(=O)C=Cc3cccs3)sc2c1 | 0.75% | 1.84% | -2.73%
33 | CN(Cc1ccc(NC(=O)CCC2CCN(C(=O)/C=C/c3ccc(Cl)c(Cl)c3)CC2)cc1)C1CCOCC1 | 4.84% | 5.1% | -1.91%
34 | Cc1[nH]c(C)c(-c2ccc(-c3ccc(F)cc3)nc2)c(=O)c1Br | 0.98% | 1.82% | 1.04%
35 | Cc1sc2cc(Cl)cc(Cl)c2c1S(=O)(=O)Nc1ccc2nccc(N3CCNCC3)c2c1 | -1.42% | -0.22% | -0.24%
36 | O=[N+]([O-])c1cccc(-c2nc3cc(C4=NC5CCCCC5N4)ccc3[nH]2)c1 (stereo not drawn) | 0.61% | 2.08% | 1.26%
